Results: PubChem BioAssay (NCATS)
Values without a mark were called inactive. Active and inactive are the calls of the source. The rule behind the calls is not given here.

System: HIV-1 nucleocapsid protein NCp7 (binding to TG oligonucleotide)
Assay: HIV Nucleocapsid (AID 346);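 note: potency is for inhibitors that block NC binding and lower polarization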
Conditions: HIV-1 NC / fluorescein-TGTGTGTG probe, fluorescence polarization
Summary of the method: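 Fluorescence polarization readout: labelled TG4xF oligo (10 nM) with 100 nM nucleocapsid protein, high-salt (250mM NaCl) Hepes pH 7.5 buffer containing zinc and fresh reducing agents. Compounds added by pin tool; incubation 1 hr, room temperature.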
Potency is the fitted concentration of half-maximal effect.

## COc1ccc(Oc2ncc3nc(CCc4ccccc4)c(=O)n(C)c3n2)cc1
  Potency: > 20 µM

## c1cncc(-c2cncnc2NCc2cccs2)c1
  Potency: > 20 µM

## O=C(c1csnn1)N1CCC2(CCN(Cc3ccccc3)CC2)CC1
  Potency: > 20 µM

## COc1cccc(Cn2c(=O)c(CCc3ccccc3)nc3cncnc32)c1
  Potency: > 20 µM

## N#Cc1cccc(-c2nc3cnc(N4CCOCC4)nc3n(C[C@H]3CCCO3)c2=O)c1
  Potency: > 20 µM

## COc1cccc(-c2nccc(NCc3cccnc3)n2)c1
  Potency: > 20 µM

## Cc1noc(C)c1-c1nc(N2CCOCC2)c2ccccc2n1
  Potency: > 20 µM

## CN1CCN(c2ncc3nc(-c4ccc(F)cc4)c(=O)n(Cc4cccs4)c3n2)CC1
  Potency: > 20 µM

## COc1ccc(-c2nc3cnc(N4CCN(C)CC4)nc3n(Cc3ccc(F)cc3)c2=O)cc1
  Potency: > 20 µM

## FC(F)(F)c1ccccc1-c1nc(-n2ccnc2)c2ccccc2n1
  Potency: > 20 µM

## O=C(c1ccncc1)N1CCC2(CC1)CN(c1ccccc1)C2
  Potency: > 20 µM

## COc1cccc(Nc2ncc3ncc(=O)n(Cc4cccs4)c3n2)c1
  Potency: > 20 µM

## COC(=O)N1CCC2(CC1)CN(c1ccccc1)C2
  Potency: > 20 µM

## COCC(=O)N1CCC2(CCCN(Cc3ccccc3)C2)CC1
  Potency: > 20 µM

## COCCn1c(=O)c(-c2cccs2)nc2cnc(Oc3cccc(Cl)c3)nc21
  Potency: > 20 µM

## Cc1noc(C)c1C(=O)N1CCC[C@@]2(CCN(C(c3ccccc3)c3ccccc3)C2)C1
  Potency: > 4 µM

## COc1ncc2ncc(=O)n(Cc3ccc(F)cc3)c2n1
  Potency: > 20 µM

## Cn1c(=O)c(-c2ccc(Cl)cc2)nc2cncnc21
  Potency: > 20 µM

## N#Cc1cccc(-c2cc(NCc3cccnc3)ncn2)c1
  Potency: > 20 µM

## COc1ccc(C(=O)N2CCC3(CCCN(c4cccc(-c5ccccc5)c4)C3)CC2)cc1
  Potency: > 20 µM

## N#Cc1cccc(-c2cncnc2-n2ccnc2)c1
  Potency: > 20 µM

## O=C(c1cccc(F)c1)N1CCC[C@@]2(CCN(c3cccc(-c4ccccc4)c3)C2)C1
  Potency: > 20 µM

## Cc1nc2cnc(OCc3ccccc3)nc2n(CCC#N)c1=O
  Potency: > 20 µM

## COCCn1c(=O)c(-c2cc(F)cc(F)c2)nc2cnc(N3CCN(C)CC3)nc21
  Potency: > 20 µM

## COCCNc1nc(-c2ccccc2OC)nc2ccccc12
  Potency: > 20 µM

## COc1ccc(C(=O)N2CCC3(CCN(C(=O)Nc4cccc(F)c4)CC3)CC2)cc1
  Potency: > 20 µM

## Cn1cccc1C(=O)N1CCC[C@@]2(CCN(Cc3cc(C(F)(F)F)cc(C(F)(F)F)c3)C2)C1
  Potency: > 20 µM

## COCC(=O)N1CCC2(CCCN(Cc3ccccc3OC)C2)CC1
  Potency: > 20 µM

## CCNc1ncc2nc(-c3cccs3)c(=O)n(C)c2n1
  Potency: > 20 µM

## Cc1cnc(CNc2ccnc(-c3ccccc3CN(C)C)n2)cn1
  Potency: > 20 µM

## O=C(Nc1ccccc1)N1CC2(CCN(C(=O)c3cc(C(F)(F)F)cc(C(F)(F)F)c3)CC2)C1
  Potency: > 20 µM

## N#Cc1cccc(NC(=O)N2CCC3(CC2)CCN(C(=O)c2csnn2)CC3)c1
  Potency: > 20 µM

## COc1ccc(CNc2ncnc3ccc(-c4ccoc4)cc23)c(OC)c1
  Potency: > 20 µM

## O=C(c1ccncc1)N1CCC2(CC1)CN(c1ccc(-c3ccccc3)cc1)C2
  Potency: > 20 µM

## Cc1cnc(CNc2ncncc2-c2cccc(C#N)c2)cn1
  Potency: > 20 µM

## COc1ccc2[nH]cc(CCNc3ccnc(-c4cccc(NS(C)(=O)=O)c4)n3)c2c1
  Potency: > 20 µM

## O=c1c(-c2cccs2)nc2cnc(N3CCOCC3)nc2n1Cc1cccs1
  Potency: > 4 µM

## c1csc(CNc2nc(-c3ccc4c(c3)OCO4)nc3ccccc23)c1
  Potency: > 20 µM

## COc1cccc(Nc2ncc3nc(C)c(=O)n(-c4ccccc4)c3n2)c1
  Potency: > 20 µM

## Cc1nc2cnc(N3CCNCC3)nc2n(CCC#N)c1=O
  Potency: > 20 µM

## N#CCCn1c(=O)c(-c2cccs2)nc2cnc(N3CCOCC3)nc21
  Potency: 4.26 µM (active)

## COc1ccccc1-c1nc(NCc2cnc(C)cn2)c2ccccc2n1
  Potency: > 20 µM

## c1ccc(Nc2ncnc3ccc(-c4cccnc4)cc23)cc1
  Potency: > 20 µM

## O=S(=O)(c1ccccc1)N1CCC2(CCN(c3cccc(-c4ccccc4)c3)CC2)CC1
  Potency: > 20 µM

## O=C(Nc1cccc(F)c1)N1CCCC2(CCNCC2)C1
  Potency: > 4 µM

## O=C(c1cnccn1)N1CCC2(CCCN(c3ccccn3)C2)CC1
  Potency: > 20 µM

## CS(=O)(=O)Nc1cccc(-c2nc(-n3ccnc3)c3ccccc3n2)c1
  Potency: > 20 µM

## COc1ccc2[nH]cc(CCNc3nc(-c4cccnc4)nc4ccccc34)c2c1
  Potency: > 20 µM

## CC(=O)NCCNc1nc(-c2cccc(NS(C)(=O)=O)c2)nc2ccccc12
  Potency: > 20 µM

## COc1ccc(CNc2ccnc(-c3ccccc3C(F)(F)F)n2)c(OC)c1
  Potency: > 20 µM

## COc1ccccc1CNc1ccnc(-c2ccccc2OC)n1
  Potency: > 20 µM

## c1nc(N2CCOCC2)c2cc(-c3ccoc3)ccc2n1
  Potency: > 20 µM

## N#Cc1cccc(-c2nc(NCCN3CCOCC3)c3ccccc3n2)c1
  Potency: > 20 µM

## O=C(c1ccncc1)N1CCC[C@@]2(CCN(Cc3ccncc3)C2)C1
  Potency: > 20 µM

## CC(C)NC(=O)N1CCC2(CC1)CCN(S(=O)(=O)c1ccccc1)CC2
  Potency: > 20 µM

## COc1ccc(-c2nc3cnc(Oc4ccccc4)nc3n(CCC#N)c2=O)cc1
  Potency: 16.7 µM

## CN1CCN(c2cc(-c3ccc(N(C)C)cc3)ncn2)CC1
  Potency: > 20 µM

## O=C(Oc1ccccc1)N1CCC[C@@]2(CCN(c3ncccn3)C2)C1
  Potency: > 20 µM

## O=c1cnc2cnc(N3CCOCC3)nc2n1Cc1cccs1
  Potency: > 20 µM

## O=C(c1cccc(F)c1)N1CCC2(CC1)CCN(C(c1ccccc1)c1ccccc1)CC2
  Potency: > 20 µM

## FC(F)(F)c1ccccc1-c1cncnc1NCCN1CCOCC1
  Potency: > 20 µM

## COCCn1c(=O)c(-c2ccccc2)nc2cnc(Nc3ccccc3)nc21
  Potency: > 20 µM

## O=c1c(-c2ccc(F)c(F)c2)nc2cncnc2n1-c1ccccc1
  Potency: > 20 µM

## O=c1c(-c2ccccc2)nc2cnc(N3CCOCC3)nc2n1C1CC1
  Potency: > 20 µM

## O=c1c(-c2ccc(Cl)cc2)nc2cnc(Nc3ccccc3)nc2n1C[C@H]1CCCO1
  Potency: 0.219 µM (active)

## COc1ccccc1CNc1cc(-c2ccccc2C(F)(F)F)ncn1
  Potency: > 20 µM

## COCCn1c(=O)c(-c2ccc(F)cc2)nc2cnc(Oc3ccc(OC)cc3)nc21
  Potency: > 20 µM

## COc1ccc(-n2c(=O)c(-c3cccs3)nc3cnc(N4CCOCC4)nc32)cc1
  Potency: > 4 µM

## COc1ccccc1CNc1ncncc1-c1ccoc1
  Potency: > 20 µM

## O=S(=O)(c1ccccc1)N1CCC[C@@]2(CCN(C(c3ccccc3)c3ccccc3)C2)C1
  Potency: > 20 µM

## N#Cc1cccc(NC(=O)N2CC[C@@]3(CCCN(C(=O)c4cnccn4)C3)C2)c1
  Potency: > 20 µM

## CC(=O)NCCNc1ncnc2ccc(-c3ccoc3)cc12
  Potency: > 20 µM

## CNc1nc(-c2ccccc2Cl)nc2ccccc12
  Potency: > 20 µM

## O=c1c(-c2cccs2)nc2cnc(Oc3cccc(Cl)c3)nc2n1C1CC1
  Potency: > 20 µM

## CC(C)NC(=O)N1CCCC2(CCN(C(=O)c3ccco3)CC2)C1
  Potency: > 20 µM

## O=c1cnc2cnc(OCc3ccccc3)nc2n1CCc1ccccc1
  Potency: > 20 µM

## c1ccc(CNc2ncnc3ccc(-c4cccnc4)cc23)cc1
  Potency: > 20 µM

## COc1ccccc1CNc1ncncc1-c1ccccc1C(F)(F)F
  Potency: > 20 µM

## O=C(c1cnccn1)N1CCC2(CCN(Cc3ccccc3)CC2)CC1
  Potency: > 20 µM

## CN1CCN(c2ncc3nc(CCc4ccccc4)c(=O)n(C)c3n2)CC1
  Potency: > 20 µM

## COc1cccc(Cn2c(=O)c(C)nc3cnc(N4CCOCC4)nc32)c1
  Potency: > 20 µM

## COCC(=O)N1CCC[C@@]2(CCN(c3ccncc3)C2)C1
  Potency: > 20 µM

## Cc1nc2cnc(Oc3cccc(Cl)c3)nc2n(CCC#N)c1=O
  Potency: > 20 µM

## O=C(c1ccco1)N1CCC[C@@]2(CCN(c3ccncc3)C2)C1
  Potency: > 20 µM

## CN1CCN(c2ncc3nc(-c4cccc(C#N)c4)c(=O)n(CCc4ccccc4)c3n2)CC1
  Potency: > 20 µM

## CCNc1ncc2ncc(=O)n(Cc3cccc(OC)c3)c2n1
  Potency: > 20 µM

## CN(C)c1ccc(-c2nc(N(C)C)c3ccccc3n2)cc1
  Potency: > 20 µM

## COc1ccc(C(=O)N2CCC[C@@]3(CCN(Cc4ccccc4OC)C3)C2)cc1
  Potency: > 20 µM

## COc1ccc(-n2c(=O)c(-c3cc(F)cc(F)c3)nc3cnc(N(C)C)nc32)cc1
  Potency: > 20 µM

## COc1ccccc1-c1nc(NCc2ccccc2)c2ccccc2n1
  Potency: > 20 µM

## N#Cc1cccc(-c2cc(NCc3ccccc3)ncn2)c1
  Potency: > 20 µM

## O=c1c(-c2ccccc2)nc2cnc(N3CCOCC3)nc2n1CCc1ccccc1
  Potency: > 20 µM

## Cc1nc2cnc(N3CCOCC3)nc2n(Cc2ccc(F)cc2)c1=O
  Potency: > 20 µM

## CN(C)c1ncc2nc(-c3ccc(Cl)cc3)c(=O)n(-c3ccccc3)c2n1
  Potency: > 4 µM

## Cc1cnc(CNc2ncncc2-c2cccnc2)cn1
  Potency: > 20 µM

## O=c1cnc2cncnc2n1Cc1ccc(F)cc1
  Potency: > 20 µM

## COCCn1c(=O)c(C)nc2cnc(N3CCOCC3)nc21
  Potency: > 20 µM

## CS(=O)(=O)N1CCC2(CC1)CN(c1ccccc1)C2
  Potency: > 20 µM

## COc1cccc(-c2ccc3ncnc(N4CCN(C)CC4)c3c2)c1
  Potency: > 20 µM

## O=c1c(-c2cc(F)cc(F)c2)nc2cnc(N3CCNCC3)nc2n1Cc1ccc(F)cc1
  Potency: > 20 µM

## COc1cccc(-c2cc(NCCc3c[nH]c4ccc(OC)cc34)ncn2)c1
  Potency: > 20 µM

## Cn1cc(-c2nc3cnc(Oc4cccc(Cl)c4)nc3n(C3CC3)c2=O)c2ccccc21
  Potency: > 20 µM

## O=C(Oc1ccccc1)N1CCC2(CCCN(c3ccc(-c4ccccc4)cc3)C2)CC1
  Potency: > 20 µM

## COc1ccc(CNc2ncnc3ccc(-c4cccc(C#N)c4)cc23)c(OC)c1
  Potency: > 20 µM

## CN1CCN(c2ncc3nc(-c4cccs4)c(=O)n(Cc4cccs4)c3n2)CC1
  Potency: > 20 µM

## CS(=O)(=O)Nc1cccc(-c2cncnc2NCc2cccnc2)c1
  Potency: > 20 µM

## CS(=O)(=O)N1CCC[C@@]2(CCN(c3ccccn3)C2)C1
  Potency: > 20 µM

## CN(C)c1ncc2nc(-c3ccc(F)cc3)c(=O)n(CCc3ccccc3)c2n1
  Potency: > 20 µM

## COc1cccc(Cn2c(=O)cnc3cncnc32)c1
  Potency: > 20 µM

## COCC(=O)N1CCC[C@@]2(CCN(c3ccccc3)C2)C1
  Potency: > 20 µM

## O=c1c(-c2ccccc2)nc2cnc(Oc3cccc(Cl)c3)nc2n1C[C@H]1CCCO1
  Potency: > 20 µM

## CN(Cc1ccco1)c1ncnc2ccc(-c3ccc4c(c3)OCO4)cc12
  Potency: > 20 µM

## Cc1nc2cnc(N3CCN(C)CC3)nc2n(Cc2ccc(F)cc2)c1=O
  Potency: > 20 µM

## CN(C)C(=O)c1ccc(-c2ccc3ncnc(NCc4cccs4)c3c2)cc1
  Potency: > 20 µM

## N#CCCn1c(=O)c(-c2ccccc2)nc2cnc(Oc3cccc(Cl)c3)nc21
  Potency: > 20 µM

## COc1ccc2[nH]cc(CCNc3ccnc(-c4ccc(N(C)C)cc4)n3)c2c1
  Potency: > 20 µM

## N#CCCn1c(=O)c(-c2cccc(C#N)c2)nc2cnc(Oc3ccccc3)nc21
  Potency: > 20 µM

## COc1ccc(NC(=O)N2CC3(CCN(C(=O)c4ccco4)CC3)C2)cc1
  Potency: > 20 µM

## N#Cc1cccc(-c2cncnc2NCc2cccs2)c1
  Potency: > 20 µM

## N#CCCn1c(=O)c(-c2cc(F)cc(F)c2)nc2cnc(Oc3ccccc3)nc21
  Potency: > 20 µM
